The results in this text go back to ChEMBL document CHEMBL3988442, “University of Dundee, Small-Polar-MMV Screening Library” (2021).

Among all 48,000 compounds or so, about 13,000 (27%) showed an effect of 50% or more. The list shows a part of the results.

The test system of this test is Wolbachia pipientis. The test is described as follows: Anti-Wolbachia Cell-Based Screen. Further details: scale not given: in the data most compounds retested in dose-response had high values. The format is functional. The settings on record: 5 µM.
For `O=C(O)c1cc(-c2ccoc2)cc(S(=O)(=O)NCc2ccccn2)c1`, the “Percent Effect” value worked out at 3.348%. Turning to `CCCc1nnc2sc(C3CCN(C4CCN(C)CC4)CC3)nn12`, the “Percent Effect” value was found to be 110.3%. In the case of `Cn1cccc1-c1cc(C(=O)NCCc2nnc(N)s2)[nH]n1` it was -4.601%; in that of `c1cnnc(N2CCCC(NCc3ccc(-n4cccn4)cc3)C2)c1` (stereo not given), -2.089%; in that of `N#Cc1cccc(CNc2cc(CO)ccc2Cl)c1`, -41.9%.

As for `O=C1CCCN1CCN1CCCCC1Cn1cncn1` (stereo not given), the “Percent Effect” value was determined as 1.495%. For `Cc1ccccc1OCC1CCCN(C(=O)CNC(=O)N(C)C)C1` (stereo not given), the “Percent Effect” value was 1.963%. In the case of `COCCCNC(=O)NCc1ccc(C)cc1` it was 9.073%; in that of `CCCc1cc(C(=O)N(CC)Cc2ccncc2)[nH]n1`, -8.767%. As for `O=C(NC1CC1)NC(c1ccc(F)cc1)C1CC1` (stereo not given), the figure is -8.198%. Regarding `Cn1nnnc1SCC1COc2ccccc2O1` (stereo not given), the “Percent Effect” value is on record as 100.3%. Regarding `Cc1ccc(CNCC2CCN(CCO)CC2)cc1`, the “Percent Effect” value is given as -0.5522%. For `COc1ccc(NC(=O)N2CCCC2c2ccco2)cc1OC` (stereo not given), the “Percent Effect” value was 20.26%. Turning to `COc1ccc(Cl)cc1C(=O)N1CCOC2(CNCCOC2)C1` (stereo not given), the “Percent Effect” value is -14.44%.

With `O=C(NCC1CCOCC1)[C@H]1C[C@@H]2CCN(c3nncs3)C[C@@H]2O1.O=C(O)C(F)(F)F`, the “Percent Effect” value stood at 99.44%. `Cc1cc(NC(=O)CN2CCn3c(nnc3C(C)C)C2)no1`: the “Percent Effect” value is given as 1.243%. In the case of `CC(C)c1nc(N2CCC(N3CCCCCC3)CC2)c2cnn(C)c2n1` it was 83.71%. Consider `CCNC(=O)CCN1CCC(c2cc(N3CCOCC3)nc(C)n2)CC1`, for which the “Percent Effect” value is 2.574%. As for `CC(C)(CO)Nc1ccc(-c2nc(-c3ccccc3F)no2)cn1`, the “Percent Effect” value is recorded as -13.37%.

As to `Cc1nsc(N2CCc3sccc3C2)n1`, the “Percent Effect” value is reported as 15.05%. As for `Cc1cn2nc(N3CCCC3Cn3cccn3)sc2n1` (stereo not given), the “Percent Effect” value stood at 112.3%. As to `COc1ncccc1NC(=O)NC1CCOc2ccccc21` (stereo not given), the “Percent Effect” value is 7.033%. With `COc1cccc(C2CCCN2C(=O)c2cc3c(nc2OC)CCC3)c1` (stereo not given), the “Percent Effect” value was -14.5%. Turning to `Cc1cc(C)c2[nH]c(=O)c(CN3CCCC4(C3)CN(C)C(=O)O4)cc2c1` (stereo not given), the “Percent Effect” value is -2.953%. In the case of `CC1CCCN(CCNC(=O)c2ccn(-c3ccccc3)n2)C1` (stereo not given) it was -2.104%; in that of `CCOC(=O)C1CCCCN1Cc1c[nH]nc1-c1cc2ccccc2o1` (stereo not given), 10.01%. Turning to `O=C1NC(C(=O)NCc2cccnc2Oc2ccc(F)c(F)c2)CO1` (stereo not given), the “Percent Effect” value was found to be 103.5%.

Turning to `CS(=O)(=O)N1CCN(Cc2cccs2)CC(C(N)=O)C1` (stereo not given), the “Percent Effect” value was found to be 99.35%. In the case of `O=C(CC1CC1)N1CCC2(COCc3cnc(-c4ccccc4)nc32)C1` (stereo not given), the “Percent Effect” value is -2.156%. In the case of `O=C(CCn1cncn1)NCCOc1cccc(Cl)c1`, the “Percent Effect” value came out at 114.1%. Regarding `Cc1cnn(CC2CCCN2C(=O)c2cnc(-c3ccco3)s2)c1` (stereo not given), the “Percent Effect” value turned out to be 107.8%. In the case of `CCC(=O)N1CCc2[nH]cnc2C12CCN(C1CCOCC1)CC2` it was -8.971%. Take `Cc1ccc(CN2CCNC(=O)C2CC(=O)N2CCSCC2)o1` (stereo not given): the “Percent Effect” value is recorded as -50.4%.

For `Cc1ccc(CNC(=O)Nc2nnc(C(C)C)s2)n1C`, the “Percent Effect” value stood at -5.821%.

For `CN1CC(=O)N(c2cccnc2)CC12CCN(C(=O)c1cccn1C)C2.O=C(O)C(F)(F)F.O=C(O)C(F)(F)F` (stereo not given), the “Percent Effect” value was 108.5%. `CN(C)C(=O)N1CCN(C)c2ncccc2C1`: the “Percent Effect” value is recorded as 5.475%. In the case of `O=S(=O)(c1ccc2c(c1)OCCO2)N1CCc2ccccc2C1`, the “Percent Effect” value was 119.9%. For `CS(=O)(=O)NC(=O)c1cc(Cl)c2c(c1)OCCCO2`, the “Percent Effect” value was 1.063%. Take `CN(Cc1cnccn1)C(=O)c1ccnc(OC2CCC2)c1`: the “Percent Effect” value was determined as -12.54%. For `CC(C)(C)c1nnc(CN2CCN(C(=O)CC3CCCCC3)CC2)o1`, the “Percent Effect” value is -4.944%. Take `CC(C)N(Cc1ccc(C#N)cc1)C(=O)Nc1ccccn1`: the “Percent Effect” value was found to be 7.153%. Regarding `CCc1nc(C2CCCN(C(=O)C(C)(C)NS(C)(=O)=O)C2)no1` (stereo not given), the “Percent Effect” value came to 113.6%.

With `COCCCN1CCCN(C(C)C(=O)Nc2ccnn2C(C)C)CC1` (stereo not given), the “Percent Effect” value is recorded as -2.846%. `COCCN(CC(F)F)c1cc(C(F)(F)F)nc2ncnn12`: the “Percent Effect” value came out at -7.811%. As to `CS(=O)(=O)N1CC[C@]2(C[C@H](Oc3ccccn3)CO2)C1.O=C(O)C(F)(F)F`, the “Percent Effect” value is reported as 1.633%. With `CCc1ncc(C(=O)N(C)C2Cc3ccccc3C2)cn1`, the “Percent Effect” value is listed as 0.7414%.

Consider `CC(=O)NC(C)C(=O)N(Cc1ccc(C)c(C)c1)C1CC1` (stereo not given), for which the “Percent Effect” value was found to be -3.122%. As to `Cn1nccc1C(=O)NCCN1CCC(O)(c2ccc(F)cc2)CC1`, the “Percent Effect” value was determined as 137.8%. In the case of `Cc1cc(=O)c(C(=O)N(C)Cc2ccc(Cl)c(F)c2)c[nH]1` it was 0.1621%; in that of `O=C1CNc2ncnc(Nc3cnn(Cc4ccc(F)cc4)c3)c2N1`, 101.7%; in that of `CC(C)CN1CCCn2nc(CNC(=O)OCc3ccccc3)cc2C1`, 17.53%. In the case of `COc1cc(-c2nccn2C(C)CCn2cccn2)cc2c1OCO2` (stereo not given) it was -13.68%. For the molecule `CCOCC(O)CN1CCN(C(=O)c2cnc3n[nH]c(C)c3c2)CC1` (stereo not given), the “Percent Effect” value is reported as -0.1708%.

Turning to `CC(C)c1cc(N2CCC[C@H](N)C2)n2nccc2n1`, the “Percent Effect” value was 19.12%. Regarding `CC(C)N(C)S(=O)(=O)NCc1cccnc1N(C)C`, the “Percent Effect” value came to 34.56%. Take `COCCOc1ccc(NC(=O)N2CCCC2c2ccsc2)cn1` (stereo not given): the “Percent Effect” value came to -8.185%. As for `CNC(=O)c1cc2c(nc1NCC1CC1)CCN(S(=O)(=O)C1CC1)CC2`, the figure is 20.95%. As for `Cl.O=C(Cn1c(-c2ccco2)cc2cccnc21)N1CCCC1`, the “Percent Effect” value worked out at 109.6%. As for `COc1cc(Cl)c(NC(=O)NCCn2cccc2)cc1OC`, the “Percent Effect” value is reported as -6.144%. As for `Cc1nonc1C1CCCN1C(=O)c1cc2n(n1)CCCN(C(C)C)C2` (stereo not given), the “Percent Effect” value was 4.032%.
